Screening data from PubChem.
An excerpt weighted towards active compounds, which were near 3.2% of everything screened.
NadD block: NadD (S. aureus) enzyme inhibition; purified NadD enzyme, colorimetric absorbance read-out; inhibition, % at 20 µM; 360,000 tested, 0.78% active; AID 602399; in the data active = inhibition above about 26%
MsrA inhibitor: inhibits bovine methionine sulfoxide reductase A | purified bovine MsrA, absorbance read-out | inhibition, % at 15.5 µM | 360,000 tested, 0.75% active; in the data active = inhibition above about 4.5%;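 also: 0% = vehicle wells with enzyme and 100% = reference inhibitor wells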
DSG3 Ab inh: blocks pemphigus antibody binding to human desmoglein-3; P32926; DSG3-coupled beads, scFv-anti-DSG3-GFP binding, flow cytometry; hits give low values; binding (percent of control), % at 10 µM; 310,000 tested, 0.48% active; AID 588358;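 active = binding more than 3 SD below its plate's average and above zero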;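 also: hits lower antibody fragment binding to DSG3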
Target sequence (P32926 whole entry, looked up, the tested form may be a part): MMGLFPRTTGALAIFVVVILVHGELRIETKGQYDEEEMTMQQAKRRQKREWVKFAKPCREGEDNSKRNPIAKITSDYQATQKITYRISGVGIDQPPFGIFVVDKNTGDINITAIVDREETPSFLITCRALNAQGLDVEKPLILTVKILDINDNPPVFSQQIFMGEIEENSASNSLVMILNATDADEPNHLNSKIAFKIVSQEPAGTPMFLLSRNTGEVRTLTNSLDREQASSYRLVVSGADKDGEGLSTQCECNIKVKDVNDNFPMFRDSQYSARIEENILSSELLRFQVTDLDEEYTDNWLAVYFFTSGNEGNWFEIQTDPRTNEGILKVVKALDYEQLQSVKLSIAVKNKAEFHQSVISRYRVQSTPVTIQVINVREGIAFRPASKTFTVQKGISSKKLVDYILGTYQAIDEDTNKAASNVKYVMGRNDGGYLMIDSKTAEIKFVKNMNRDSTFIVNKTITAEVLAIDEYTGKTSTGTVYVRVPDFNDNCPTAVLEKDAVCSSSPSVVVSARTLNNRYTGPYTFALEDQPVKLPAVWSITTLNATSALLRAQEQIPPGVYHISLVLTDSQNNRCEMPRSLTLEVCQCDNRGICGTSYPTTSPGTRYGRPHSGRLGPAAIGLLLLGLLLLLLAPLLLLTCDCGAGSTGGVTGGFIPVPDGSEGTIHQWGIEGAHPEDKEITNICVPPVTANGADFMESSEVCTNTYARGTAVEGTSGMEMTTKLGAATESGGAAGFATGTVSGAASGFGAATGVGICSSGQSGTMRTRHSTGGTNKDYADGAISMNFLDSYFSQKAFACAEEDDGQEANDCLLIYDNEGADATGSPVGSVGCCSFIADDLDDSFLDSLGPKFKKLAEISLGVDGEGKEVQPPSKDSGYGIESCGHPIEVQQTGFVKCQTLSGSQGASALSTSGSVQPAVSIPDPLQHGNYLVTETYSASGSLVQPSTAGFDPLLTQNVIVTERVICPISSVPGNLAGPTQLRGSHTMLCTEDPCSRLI
rCAG binder: molecules binding r(CAG) RNA repeats. r(CAG) RNA repeat, TO-PRO-1 dye displacement fluorescence. inhibition, % at 3 µM. 370,000 tested, 1.3% active;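 active = inhibition above the plate cutoff, the mean of all test compounds on that plate plus 3 SD, cut at about 35% in these data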;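 also: 0% = DMSO alone and 100% = 100 µM mitoxantrone as full dye displacement; higher means more dye released from RNA so lower well fluorescence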
MsrA act: activates bovine MsrA enzyme | purified bovine MsrA, absorbance read-out | activation, % at 10.6 µM | 360,000 tested, 0.3% active | AID 602163; in the data active = activation above about 7.5%;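 also: 0% = vehicle and 100% = reference activator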
DAGLB inh: blocks human DAGLB lipase activity. HEK293T DAGLB membrane lysate, EnzChek fluorogenic substrate. Q8NCG7. inhibition, % at 5.17 µM. 340,000 tested, 0.059% active; in the data active = inhibition above about 34%;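 also: 0% = enzyme with vehicle and 100% = wells lacking enzyme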
NadD conf: confirmation of Staphylococcus aureus NadD inhibitors; 2,000 tested, 13% active; inhibition, % at 20 µM; shares compounds with NadD block; purified S. aureus NadD, colorimetric enzyme assay; in the data active = inhibition mostly above about 42%, no sharp cut-off; inactive = mostly below about 42%
* marks the source's active call; other numbers are inactive results; nt = not tested or not shown.

SMILES	NadD block	MsrA inhibitor	DSG3 Ab inh	rCAG binder	MsrA act	DAGLB inh	NadD conf
O=S(=O)(Nc1cccc(-c2cn3cccnc3n2)c1)c1ccc(-c2ccccc2)cc1	40*	2	115	17	-8	-2	41
CC(C)CN1C(=O)N2Cc3ccccc3C2CS1(=O)=O (stereo not drawn)	nt	nt	nt	-1	nt	nt	nt
CC(=O)c1ccc(NC(=O)NC2CCCCN(Cc3ccc(Cl)cc3)C2=O)cc1 (stereo not drawn)	nt	nt	nt	5	nt	nt	nt
COc1ccc(CCNC(=O)c2cnn(-c3ccccc3)c2N)cc1OC	nt	nt	nt	3	nt	nt	nt
Cc1cc2ncc(-c3ccc(Cl)cc3)c(N)n2n1	-2	1	99	1	-2	0	nt
Cc1ccc([C@H]2C[C@@H](O)[C@H](n3cc(-c4ccc(F)cc4)nn3)CN2C(=O)c2cccs2)cc1	1	-1	105	2	-7	-4	nt
CCCNC(=O)c1cc(C2CCCCN2C(=O)c2ccc(C(C)C)cc2)on1 (stereo not drawn)	-2	0	nt	-3	-3	nt	nt
Cc1sc(NC(=O)Cc2ccc3c(c2)OCO3)nc1-c1ccc2c(c1)CCN2C(=O)c1ccccc1F	37*	0	101	4	-5	6	20
O=C(NCc1cccs1)C1CCCN(S(=O)(=O)c2ccccc2)C1 (stereo not drawn)	nt	nt	nt	4	nt	nt	nt
COc1ccc2cc3[n+](cc2c1O)CCc1cc2c(cc1-3)OCO2	41*	-1	nt	17	2	nt	32
CCn1c(COc2ccc(Cl)cc2)nnc1SCC(=O)Nc1ccc(Oc2ccccc2)cc1	nt	nt	nt	6	nt	nt	nt
COc1ccc(CCn2c(=N)c(S(=O)(=O)c3ccc(Cl)cc3)cc3c(=O)n4ccccc4nc32)cc1	30*	0	98	0	-2	-4	22
COC(=O)COc1cc(OCC(=O)OC)c2c(-c3ccccc3)cc(=O)oc2c1	-4	-1	98	-4	-3	-3	nt
O=C(N/N=C/c1ccccn1)c1cc(-c2ccc(Cl)cc2)nc2ccccc12	31*	-1	87	7	-3	1	6
CC(C)C(=O)N1CC[C@H]2[C@H](CCCN2Cc2ccc(F)cc2)C1	nt	nt	nt	1	nt	nt	nt
CC(C)(C)C(=O)Nc1nc(-c2ccccc2)ns1	-1	-1	104	-1	4	-3	nt
CN(C)S(=O)(=O)c1cc(NC(=O)CN2CCc3ccccc32)ccc1Cl	39*	1	101	22	-1	2	40
COc1ccc(C(C)(NC(C)=O)c2nc(-c3ccncc3)cs2)cc1 (stereo not drawn)	2	0	nt	0	-2	nt	nt
COc1ccc(Cc2c(-c3ccco3)nc3ccc(Cl)cn23)c(C)c1	42*	0	nt	22	-14	nt	8
CC(C)C[C@H]1CNC(=S)N1CC1CCCN1C[C@H](Cc1ccccc1)N1C[C@H](Cc2ccc(O)cc2)N(CC2CCCCC2)C1=S (stereo partly drawn)	32*	0	107	13	-3	-8	-1
Cc1ccc(Cn2c(C3CCCN3c3nc(-c4ccc(F)cc4)cs3)nc3cc(Cl)c(Cl)cc32)cc1 (stereo not drawn)	49*	0	93	10	0	-5	26
COC(=O)c1c(NC(=O)/C=C/C(=O)O)sc(C)c1-c1ccc(C)cc1	1	1	88	21	-7	11	nt
Nc1ccc(Cc2ccc(N)c(O)c2)cc1O	37*	-1	88	8	-4	3	25
C/C(=N\NC(=O)c1ccc(OC2OCCOC2Oc2ccc(C(=O)N/N=C(\C)c3ccncc3)cc2)cc1)c1ccncc1 (stereo not drawn)	32*	1	83	8	0	-1	11
N#Cc1cccnc1N1CCN(C(=O)c2cccc3c2C(=O)c2ccc(-c4ccc(F)cc4OCc4ccccc4)cc2S3(=O)=O)CC1	31*	0	89	14	-2	1	0
O=C(Nc1cccc(NC(=O)C2CCCO2)c1)C1CCCO1 (stereo not drawn)	-7	-1	100	-1	-6	1	nt
